Among the data in PubChem BioAssay are inhibition values, retold here.

SMILES strings stand for the structures. Unmarked numbers belong to inactive results. Activity calls are given as the source filed them. Rule as the data show it, unless noted: active = inhibition above about 42%; inactive = the rest.

Chain of Nuclear receptor subfamily 5 group A member 2 (Homo sapiens) (O00482 whole entry, looked up): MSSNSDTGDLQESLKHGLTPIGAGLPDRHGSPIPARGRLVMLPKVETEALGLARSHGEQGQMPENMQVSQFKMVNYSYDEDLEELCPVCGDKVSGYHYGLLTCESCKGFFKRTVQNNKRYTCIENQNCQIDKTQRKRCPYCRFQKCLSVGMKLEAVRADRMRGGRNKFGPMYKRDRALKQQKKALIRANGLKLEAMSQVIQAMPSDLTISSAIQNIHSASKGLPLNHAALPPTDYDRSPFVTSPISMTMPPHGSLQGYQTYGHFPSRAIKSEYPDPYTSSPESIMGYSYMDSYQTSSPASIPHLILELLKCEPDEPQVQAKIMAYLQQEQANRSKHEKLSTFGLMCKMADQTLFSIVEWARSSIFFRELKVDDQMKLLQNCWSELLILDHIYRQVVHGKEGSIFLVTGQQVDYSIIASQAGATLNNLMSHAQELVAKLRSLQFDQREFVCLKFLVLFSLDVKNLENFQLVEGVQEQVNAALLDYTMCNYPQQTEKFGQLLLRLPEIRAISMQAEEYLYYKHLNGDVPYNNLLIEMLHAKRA

Tested on in one experiment: not listed separately
Kind of experiment: StAR promoter reporter inhibitors, counter-screen for LRH-1 inverse agonist project, cell-based, luminescence, high throughput (AID 651611; in the data active = inhibition above about 28%). The note with it: StAR promoter luciferase reporter counterscreen, at 3.6 µM, stronger effect = higher value.
In the case of `CS/C(=C\[N+](=O)[O-])Nc1ccc(OC(F)(F)F)cc1`, the inhibition was 42% (active).
The same measure, in the same setting: the same measure for `COc1ccc(NC(=O)CSc2nnc(-c3ccccn3)n2N)cc1Cl`: 20.3%; for `C#Cc1ccc(NC(=O)C2(C)CCN2C(=O)Cc2ccc(C(C)(C)C)cc2)cc1` (centres undefined): 4%; for `Cc1cc(OCC(=O)Nc2ccc(OCc3ccccc3)cc2)nc(C(C)C)n1`: -0.66%.
On the same count and under the same terms, the result for `O=c1c2ccc(Cl)cc2nc(-c2cccc(C(F)(F)F)c2)n1O` reads 26.8%; that for `Cc1ccc(C(=O)N/N=C\c2ccc([N+](=O)[O-])o2)cn1`, 24.3%; that for `Cc1cc(OCC(=O)Nc2nccs2)c2c(C)c(C)c(=O)oc2c1`, 42% (active).
As for `Cc1ccc(C)c(NC(=O)CSc2nnc(-c3n[nH]c4ccccc34)o2)c1`, the inhibition was 10.3%.
Same read-out and setting: the result for `COc1ccc(-c2cc(NC=O)c3ncc(-c4ccc(C(C)=O)cc4)n3c2)cn1` reads 41.6% (active).

The next experiment addresses Nuclear receptor subfamily 5 group A member 2 (Homo sapiens) (UniProt O00482). The experiment is described as follows: LRH-1 (NR5A2) inverse agonists, retest, confirmation, cell-based, luminescence (AID 651613).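 Also: HEK293T cells co-transfected with LRH-1 and StAR promoter luciferase reporter; 0% = vehicle wells and 100% = parental cells lacking receptor.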 The following applies: cell-based LRH-1 luciferase reporter, inverse agonism; at 3.6 µM; stronger effect = higher value.
For the molecule `CC(=O)Oc1ccc(N(C(C)=O)S(=O)(=O)c2ccccc2)c2ccccc12`, the inhibition was 31.6%.
Same read-out and setting: the same measure for `CCc1c(C)nc(SCC(=O)Nc2ccc3c(c2)OCCO3)[nH]c1=O`: 63.7% (active); for `O=C(CCl)NCCCN(C(=O)C(Cl)Cl)c1ccc([N+](=O)[O-])cc1`: 59.2% (active); for `CCOc1ccc(Br)cc1C1=NN(C(C)=O)C(c2ccc([N+](=O)[O-])s2)O1` (centres undefined): 66.8% (active).
On the same count and under the same terms, the result for `COc1ccc(NC(=O)Cn2c(C)cc(=O)c3ccccc32)cc1` reads 64.9% (active).
Same read-out and setting: the result for `Cc1cc(=O)oc2cc(OCC(=O)N3CCN(C(=O)C4COc5ccccc5O4)CC3)ccc12` (centres undefined) reads 49% (active); that for `COc1ccc(OCCNC(=O)C2(C)CCN2Cc2ccc3ccccc3c2)cc1` (centres undefined), 45.2% (active); that for `CCOc1ccc(NC(=O)COC(=O)c2ncc(Cl)c(Cl)c2Cl)cc1`, 38.4%.
Consider `Oc1[nH]c2ccc(Br)cc2c1N=NC(=S)N1CCOCC1`, for which the inhibition is 93.8% (active).
The same measure, in the same setting: the same measure for `C#CCSc1nsc(SCC#C)c1C#N`: 53.4% (active).
On to `c1ccc(-c2nc(NCc3cccnc3)c3oc4ccccc4c3n2)cc1`, for which the inhibition was 62.4% (active).
As for `O=C(CSc1n[nH]c(-c2ccccn2)n1)Nc1ccc(Cl)cc1`, the inhibition was 70% (active).
Still for that read-out and setting: the result for `COc1ccc(NC(=O)COC(=O)c2c(-c3ccccc3)noc2C)cc1` reads 63% (active).
With `CCOc1ccc2c(c1)sc(N)[n+]2Cc1cc(C)cc2cccnc12`, the inhibition was 56.2% (active).
Consider `COc1cccc(-c2nc(NCC3CCCO3)c3ccccc3n2)c1O` (centres undefined), for which the inhibition was 64.7% (active).
With `CN(C)c1ccc(NC(=O)CN2CCC(NC(=O)C3CCCCC3)CC2)cc1`, the inhibition is 62.6% (active).
For `Cn1ncc(Cl)c1C(=O)NCc1ccc2c(c1)OCO2`, the inhibition is 45.4% (active).
Take `Cc1ccccc1NC(=S)NCc1ccc2[nH]c3c(c2c1)CCCC3`: the inhibition is 17.9%.
Still for that read-out and setting: the same measure for `C#CCN(C[C@@H]1[C@@H](OC(=O)NCc2ccc(OC)c(OC)c2)[C@@H](OC(=O)NCc2ccc(OC)c(OC)c2)CN(C(=O)OC(C)C)N1C(=O)OC(C)C)S(=O)(=O)c1ccc(C)cc1`: 35.2%; for `CC1(C)CC(=O)C=C(c2cccs2)C1`: 47.2% (active).
Still for that read-out and setting: the same measure for `CN(C)c1nnnn1-c1cccc(Oc2ncc(C(F)(F)F)cc2Cl)c1`: 38.6%.
On the same count and under the same terms, the result for `CN1c2ccccc2C(C)(C)C12C=Nc1c(cc(N3CCOCC3)c3ccccc13)O2` (centres undefined) reads 19.1%; that for `C#Cc1cc(N2CCN(C(=O)c3ccoc3)CC2)n2nc(-c3cccc(Cl)c3)cc2n1`, 55.6% (active).
As for `COc1ccc(NC(=S)NCCc2ccc(F)cc2)c(OC)c1`, the inhibition is 10.5%.
The same measure, in the same setting: the same measure for `O=C1c2cc(F)ccc2-n2c1nc1ccccc1c2=O`: 72.4% (active); for `Cc1no[n+]([O-])c1COc1ccc(/C=N/n2nnnc2N)cc1`: 51.9% (active).
On the same count and under the same terms, the result for `CCOc1ccc(C(=O)c2cc([N+](=O)[O-])ccc2Cl)cc1` reads 42.3% (active); that for `CCCc1nnc(SCC(=O)Nc2ccc(C(=O)OCC)cc2)o1`, 56.6% (active).
Same read-out and setting: the result for `Cc1cc(C(=O)CSc2nnnn2C)c(C)n1CCc1ccc(F)cc1` reads 49.4% (active); that for `CC(C)N1CCc2c(sc(NC(=O)c3ccc([N+](=O)[O-])o3)c2C(N)=O)C1`, 55.4% (active); that for `CCCCNC(=O)COC(=O)c1c2c(nc3ccccc13)/C(=C/c1cccs1)CC2`, 58% (active).
As for `CS/C(=C\[N+](=O)[O-])Nc1ccc(OC(F)(F)F)cc1`, the inhibition is 83.9% (active).
Turning to `COc1ccc(NC(=O)CSc2nnc(-c3ccccn3)n2N)cc1Cl`, the inhibition is 48.5% (active).
In the case of `C#Cc1ccc(NC(=O)C2(C)CCN2C(=O)Cc2ccc(C(C)(C)C)cc2)cc1` (centres undefined), the inhibition was 48% (active).
In the case of `Cc1cc(OCC(=O)Nc2ccc(OCc3ccccc3)cc2)nc(C(C)C)n1`, the inhibition was 48% (active).
As for `O=c1c2ccc(Cl)cc2nc(-c2cccc(C(F)(F)F)c2)n1O`, the inhibition is 42.6% (active).
Still for that read-out and setting: the same measure for `Cc1ccc(C(=O)N/N=C\c2ccc([N+](=O)[O-])o2)cn1`: 59% (active); for `Cc1cc(OCC(=O)Nc2nccs2)c2c(C)c(C)c(=O)oc2c1`: 74.5% (active); for `Cc1ccc(C)c(NC(=O)CSc2nnc(-c3n[nH]c4ccccc34)o2)c1`: 58.9% (active).
On the same count and under the same terms, the result for `COc1ccc(-c2cc(NC=O)c3ncc(-c4ccc(C(C)=O)cc4)n3c2)cn1` reads 66% (active).
